Laboratory results as given in the antibiotic and cytotoxicity screens of Wong et al. (2023).
In all, about 39,000 compounds went through this assay and about 3,300 (8.5%) were called active. This excerpt belongs to a sample that is enriched for actives.

What follows are molecules tested on HepG2 (assay: cytotoxicity call (relative viability < 0.9)). Details: 10 µM.

| Structure (SMILES) | cytotoxicity call |
| --- | --- |
| Cc1noc(C)c1S(=O)(=O)Nc1ccc2c(c1)C(=O)N([C@H](C)CO)C[C@@H](C)[C@@H](CN(C)Cc1ccc(C(F)(F)F)cc1)OCCCC[C@@H](C)O2 | inactive |
| COc1ccc(S(=O)(=O)Nc2ccc3c(c2)C(=O)N([C@H](C)CO)C[C@@H](C)[C@@H](CN(C)S(=O)(=O)c2cn(C)cn2)O3)cc1 | inactive |
| O=C(C[C@H]1C[C@H]2c3cc(NC(=O)C4CCOCC4)ccc3O[C@H]2[C@@H](CO)O1)NCCN1CCCCC1 | inactive |
| CCC1(O)CC2CN(CCc3c([nH]c4ccccc34)C(C(=O)OC)(c3cc4c(cc3OC)N(C=O)C3C(O)(C(=O)OC)C(OC(C)=O)C5(CC)C=CCN6CCC43C65)C2)C1.O=S(=O)(O)O (stereo not drawn) | active |
| COc1ccc(NC(=O)Nc2ccc3c(c2)C(=O)N([C@H](C)CO)C[C@H](C)[C@H](CN(C)S(=O)(=O)c2ccc(F)cc2)OCCCC[C@H](C)O3)cc1 | inactive |
| C[C@H](CO)N1C[C@H](C)[C@H](CN(C)Cc2ccc(Cl)c(Cl)c2)Oc2c(NS(=O)(=O)c3cccs3)cccc2C1=O | inactive |
| CC(C)NC(=O)Nc1ccc2c(c1)C(=O)N([C@H](C)CO)C[C@@H](C)[C@H](CN(C)S(=O)(=O)c1cccs1)O2 | inactive |
| C[C@H](CO)N1C[C@H](C)[C@H](CN(C)C(=O)Nc2ccc(C(F)(F)F)cc2)Oc2c(NC(=O)Nc3cccc4ccccc34)cccc2C1=O | inactive |
| C[C@@H]1CN([C@H](C)CO)C(=O)c2cccc(NC(=O)CCCCCC(=O)Nc3ccccc3N)c2O[C@@H]1CN(C)Cc1ccccc1 | inactive |
| C[C@H](CO)N1C[C@H](C)[C@@H](CN(C)C(=O)Nc2ccc3c(c2)OCO3)Oc2ccc(NC(=O)CCCN(C)C)cc2C1=O | inactive |
| C[C@@H]1CN([C@@H](C)CO)C(=O)Cc2cc(NC(=O)C3CCCCC3)ccc2O[C@H]1CN(C)Cc1ccc(C(F)(F)F)cc1 | inactive |
| COc1ccc([C@@H]([C@H](Cc2ccccc2)OC(C)=O)N2C[C@@H](NC(=O)C(Cl)(Cl)Cl)[C@@H]3[C@H]([C@@H]2Cc2ccccc2)N(C)O[C@H]3c2ccccc2)cc1 | inactive |
| C[C@@H]1CCCCO[C@@H](CN(C)Cc2ccc(C(F)(F)F)cc2)[C@@H](C)CN([C@@H](C)CO)C(=O)c2cc(NC(=O)Nc3ccc(F)cc3)ccc2O1 | inactive |
| Cc1noc(C)c1NC(=O)Nc1ccc2c(c1)C(=O)N([C@H](C)CO)C[C@H](C)[C@@H](CN(C)Cc1ccc(-c3ccccc3)cc1)O2 | inactive |
| C[C@@H]1CCCCO[C@H](CN(C)Cc2ccccc2)[C@@H](C)CN([C@@H](C)CO)C(=O)c2cc(NC(=O)c3ccccc3)ccc2O1 | inactive |
| Cc1ccc(S(=O)(=O)Nc2ccc3c(c2)CC(=O)N([C@@H](C)CO)C[C@@H](C)[C@H](CN(C)S(C)(=O)=O)O3)cc1 | inactive |
| Cc1ccc(S(=O)(=O)Nc2ccc3c(c2)C(=O)N([C@H](C)CO)C[C@@H](C)[C@H](CN(C)C(=O)Nc2ccc(F)cc2)OCCCC[C@@H](C)O3)cc1 | active |
| CCCCCCNC(=O)n1cc(F)c(=O)[nH]c1=O | active |
| COc1ccc(NC(C)=S)cc1C | inactive |
| CC#CC(=O)NS(=O)(=O)c1ccccc1 | inactive |
| O=C(O)c1oc2ccccc2c1CSc1ccc(Cl)cc1 | inactive |

| Structure (SMILES) | cytotoxicity call |
| --- | --- |
| O=C(COc1ccc(S(=O)(=O)N2CCOCC2)cc1)N1CCOCC1 | inactive |
| Cc1noc(C)c1S(=O)(=O)Nc1ccc2c(c1)C(=O)N([C@H](C)CO)C[C@H](C)[C@H](CN(C)C(=O)Nc1cccc3ccccc13)OCCCC[C@@H](C)O2 | inactive |
| COc1cc(NC(=O)Cn2cnc3c2c(=O)n(C)c(=O)n3C)cc(OC)c1OC | inactive |
| C[C@H](CO)N1C[C@H](C)[C@@H](CN(C)C(=O)Nc2ccc(F)cc2)OCc2ccccc2-c2c(n(C)c3ccccc23)C1=O | inactive |
| Cc1ccc(S(=O)(=O)Nc2ccc3c(c2)C(=O)N([C@H](C)CO)C[C@H](C)[C@@H](CN(C)S(=O)(=O)c2ccc(C)cc2)OCCCC[C@H](C)O3)cc1 | inactive |
| C[C@@H]1CN([C@@H](C)CO)S(=O)(=O)c2ccc(C#Cc3ccccc3)cc2O[C@@H]1CN(C)C(=O)CN(C)C | active |
| C[C@@H]1CCCCO[C@@H](CN(C)CC2CCCCC2)[C@H](C)CN([C@@H](C)CO)C(=O)c2cc(NC(=O)Nc3cccc4ccccc34)ccc2O1 | active |
| COc1ccc(NC(=O)Nc2ccc3c(c2)CC(=O)N([C@@H](C)CO)C[C@@H](C)[C@H](CN(C)Cc2ccc(C(F)(F)F)cc2)O3)cc1 | active |
| COc1ccc(S(=O)(=O)N(C)C[C@@H]2OCCCC[C@@H](C)Oc3ccc(NS(C)(=O)=O)cc3C(=O)N([C@H](C)CO)C[C@H]2C)cc1 | inactive |
| COc1ccc2cc1Oc1ccc(cc1)CC1c3cc(c(OC)cc3CCN1C)Oc1c(OC)c(OC)cc3c1C(C2)N(C)CC3 (stereo not drawn) | inactive |
| CNCc1ccccc1.Cl | inactive |
| CC(C)N1C(=O)C[C@@](C(=O)NCCN2CCOCC2)(c2ccc([N+](=O)[O-])cc2)[C@H]1c1ccc(CO)cc1 | inactive |
| Cc1ccc(S(=O)(=O)N(C)C[C@@H]2OCCCC[C@@H](C)Oc3ccc(NC(=O)Nc4ccc(C(F)(F)F)cc4)cc3C(=O)N([C@@H](C)CO)C[C@@H]2C)cc1 | inactive |
| C[C@H]1CN([C@@H](C)CO)C(=O)c2cc(NC(=O)Nc3ccc4c(c3)OCO4)ccc2O[C@@H]1CN(C)Cc1ccc(Oc2ccccc2)cc1 | active |
| C[C@@H]1CN([C@H](C)CO)C(=O)c2cc(NC(=O)Cc3ccccc3)ccc2O[C@H]1CN(C)S(=O)(=O)c1cccs1 | inactive |
| C[C@H](CO)N1C[C@H](C)[C@@H](CN(C)Cc2ccc(Cl)c(Cl)c2)Oc2ccc(NS(=O)(=O)c3ccccc3)cc2CC1=O | inactive |
| NC(=O)N1C(=O)[C@H]2[C@H](C1=O)[C@H]1C=C(CCCO)[C@@H]2[C@H](c2cccs2)N1Cc1cc2c(cc1Br)OCO2 | inactive |
| CCCc1ncc(C[n+]2ccccc2C)c(N)n1.[Cl-] | inactive |
| CCOC(=O)CC1(C)NNC(=S)NN1 | inactive |
| COc1ccc(NC(=O)N(C)C[C@H]2OCCCC[C@@H](C)Oc3ccc(NC(=O)Nc4c(C)noc4C)cc3C(=O)N([C@@H](C)CO)C[C@H]2C)cc1 | inactive |
| C[C@H]1CN([C@@H](C)CO)C(=O)Cc2cc(NC(=O)Cn3cnnn3)ccc2O[C@H]1CN(C)Cc1ccc(Oc2ccccc2)cc1 | inactive |

| Structure (SMILES) | cytotoxicity call |
| --- | --- |
| C[C@H](CO)N1C[C@H](C)[C@@H](CN(C)S(=O)(=O)c2cn(C)cn2)Oc2ccc(NS(C)(=O)=O)cc2CC1=O | inactive |
| C[C@@H]1CCCCO[C@@H](CN(C)Cc2ccc(Cl)c(Cl)c2)[C@H](C)CN([C@@H](C)CO)C(=O)c2cc(NC(=O)Nc3ccc4c(c3)OCO4)ccc2O1 | inactive |
| O=C(C1CCC1)N1CCOCC1 | inactive |
| O=C1NC(=O)[C@H]2[C@@H]1[C@H](c1ccccc1)N1[C@@H]3C(=O)NC(=O)[C@@H]3[C@H](c3ccccc3)N21 | inactive |
| C[C@H]1CCCCO[C@@H](CN(C)Cc2ccncc2)[C@@H](C)CN([C@@H](C)CO)C(=O)c2cc(NC(=O)CCC(F)(F)F)ccc2O1 | inactive |
| C[C@@H]1CCCCO[C@H](CN(C)Cc2ccccc2)[C@H](C)CN([C@@H](C)CO)C(=O)c2cc(NC(=O)Nc3ccc(F)cc3)ccc2O1 | active |
| C[C@@H]1CCCCO[C@H](CN(C)C(=O)Nc2cccc3ccccc23)[C@@H](C)CN([C@@H](C)CO)C(=O)c2cc(NC(=O)C3CCCCC3)ccc2O1 | inactive |
| Cn1c(=O)c2c(ncn2CC(=O)N2CCN(c3ccccc3)CC2)n(C)c1=O | inactive |
| COC(=O)[C@@H]1N2C(=O)[C@@H](N3CC4=C[C@@H](C5CC5)n5c(=O)n(C)c(=O)n5[C@@H]4[C@@H]3[C@@H](O)Cc3ccccc3)[C@H]2SC1(C)C | inactive |
| COc1ccc(CN(C)C[C@H]2OCCCC[C@H](C)Oc3ccc(NC(=O)CCC(F)(F)F)cc3C(=O)N([C@H](C)CO)C[C@H]2C)cc1 | active |
| C[C@H]1CN([C@@H](C)CO)C(=O)c2cc(C#Cc3ccccc3F)cnc2O[C@@H]1CN(C)S(=O)(=O)c1ccccc1F | inactive |
| C[C@H]1CCCCO[C@@H](CN(C)C(=O)Cc2ccccc2)[C@@H](C)CN([C@@H](C)CO)C(=O)c2cc(NS(=O)(=O)c3ccc(F)cc3)ccc2O1 | active |
| C[C@@H]1CN([C@H](C)CO)C(=O)c2cc(NC(=O)C3CCCCC3)ccc2O[C@@H](C)CCCCO[C@H]1CN(C)C(=O)Nc1cccc2ccccc12 | inactive |
| C[C@@H]1CN([C@H](C)CO)C(=O)Cc2cc(NC(=O)c3ccncc3)ccc2O[C@@H]1CN(C)C(=O)NC1CCCCC1 | inactive |
| COc1ccc(NC(=O)N(C)C[C@@H]2Oc3ncc(Br)cc3C(=O)N([C@H](C)CO)C[C@@H]2C)cc1 | inactive |
| O=C(C[C@H]1CC[C@@H]2[C@H](COC[C@H](O)CN2C(=O)Nc2ccc(Cl)c(Cl)c2)O1)NCc1ccc(Cl)c(Cl)c1 | active |
| C[C@@H]1CCCCO[C@H](CN(C)C(=O)Nc2ccc3c(c2)OCO3)[C@@H](C)CN([C@@H](C)CO)C(=O)c2cc(NS(=O)(=O)c3ccccc3)ccc2O1 | inactive |
| Cc1cc(C(=O)Nc2cccc3c2O[C@@H](CN(C)C(=O)NC2CCCCC2)[C@H](C)CN([C@@H](C)CO)C3=O)n(C)n1 | inactive |
| C[C@H]1CN([C@@H](C)CO)C(=O)c2cccc(NC(=O)Nc3ccccc3)c2O[C@@H]1CN(C)Cc1ccc(-c2ccccc2)cc1 | inactive |
| C[C@@H]1CN([C@@H](C)CO)C(=O)c2cc(NS(=O)(=O)c3ccccc3)ccc2O[C@@H](C)CCCCO[C@H]1CN(C)C(=O)Nc1ccc(C(F)(F)F)cc1 | inactive |
| COc1ccc(NC(=O)Nc2ccc3c(c2)C(=O)N([C@H](C)CO)C[C@H](C)[C@@H](CN(C)C(=O)Nc2cccc4ccccc24)OCCCC[C@@H](C)O3)cc1 | inactive |
